The source of these data is PubChem BioAssay (NCATS).

Unmarked numbers belong to inactive results. Inconclusive results are not listed. The source made the active and inactive calls. Unless noted, the call rests on the fitted dose curve; in most records, active means well fitted curve in the direction sought with a large enough effect; inconclusive means small, poorly fitted or top-dose-only effect, or another doubt; inactive means no such curve, though single readings can be large; an effect the other way counts as inactive or inconclusive.

Test [1] in a line: Cell Viability - LYMP2-001 (AID 921). Further: nearly all actives have a fitted effect of over 70% in size. Further: potency means the concentration at half of the fitted maximal effect. Summed up: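 Cellular ATP loss read by luciferase luminescence after 24 h compound exposure at 37 C in complete medium. LYMP2-001 lymphoblastoid cells, 2500/well; qHTS concentration-response data fitted with Hill equation for AC50.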
The nature of test [2]: MultiTox-Fluor Cytotoxicity Assay - LYMP1-001 - Live Cells (AID 947). Further: potency means the concentration at half of the fitted maximal effect.
The nature of test [3]: Cell Viability - LYMP1-002 - Assay at 16 hr (AID 948). Further: potency means the concentration at half of the fitted maximal effect. Summed up:
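ATP luminescence (CellTiter-Glo) was measured after 16 hr compound exposure at 37 C of 2500 lymphoblastoid LYMP1-002 cells per well. Concentration-response curves were fitted with the Hill equation to give AC50.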

Test [4] in a line: MultiTox-Fluor Cytotoxicity Assay - LYMP1-002 - Live Cells (AID 955). Further: potency means the concentration at half of the fitted maximal effect. The method in brief: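 Human lymphoblastoid LYMP1-002 cells, 2500/well in complete medium, rested 5 hr at 37 C, then exposed to compounds for 16 hr at 37 C. Live-cell protease cleavage of GF-AFC read by fluorescence (Ex/Em 405/510) after 60 min at room temperature; AC50 from Hill fits.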
Test [5] is described as follows: MultiTox-Fluor Cytotoxicity Assay - LYMP1-003 - Dead Cells (AID 961). Further: nearly all actives have a fitted effect of over 70% in size. Further: potency means the concentration at half of the fitted maximal effect. The method in brief: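 Dead-cell protease release, detected as bis-AAF-R110 fluorescence at 485/520 nm, was measured in LYMP1-003 cells after 16 h compound treatment at 37 C. AC50 values came from Hill-modeled qHTS curves normalized to DMSO (0%) and 15 uM tetraoctylammonium bromide (100%).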
The nature of test [6]: MultiTox-Fluor Cytotoxicity Assay - LYMP1-003 - Live Cells (AID 962). Further: potency means the concentration at half of the fitted maximal effect. The method in brief: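 LYMP1-003 human lymphoblastoid cells (2500/well) in complete medium were preincubated 5 hr at 37 C, then exposed to compounds for 16 hr at 37 C. Live-cell protease cleavage of GF-AFC read by fluorescence (Ex/Em 405/510); AC50 from Hill fits.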
The nature of test [7]: Cell Viability - LYMP1-003 - Assay at 24 hr (AID 963). Further: potency means the concentration at half of the fitted maximal effect. Summed up: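 Human lymphoblastoid LYMP1-003 cells (2500/well) were rested 5 hr at 37 C, then exposed to compounds in complete medium for 24 hr at 37 C. Cellular ATP was quantified by CellTiter-Glo luminescence, and AC50 values came from Hill fits of concentration-response data.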
The nature of test [8]: Cell Viability - LYMP1-003 - Assay at 40 hr (AID 964). Further: potency means the concentration at half of the fitted maximal effect; nearly all actives have a fitted effect of over 60% in size. The method in brief: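 Human lymphoblastoid LYMP1-003 cells, 2500/well in complete medium, rested 5 hr at 37 C, then exposed to compounds for 40 hr at 37 C. Viability read as intracellular ATP by CellTiter-Glo luminescence; AC50 from Hill fits of concentration-response data.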
The nature of test [9]: Cell Viability - LYMP2-003 (AID 965).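 Further: cells exposed to compounds for 24 h before reading; nearly all actives have a fitted effect of over 50% in size.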 Further: potency means the concentration at half of the fitted maximal effect. Summed up:
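CellTiter-Glo luminescence quantified ATP loss after 24 h compound treatment of LYMP2-003 lymphoblastoid cells at 37 C. Titration series were fitted with the standard Hill equation to give AC50.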

The target of test [10] is Alpha-galactosidase (Coffea arabica) (UniProt Q42656). The test can be described thus: Counterscreen for Glucocerebrosidase Inhibitors: qHTS Assay for Coffee Bean alpha-Galactosidase at pH 4.5 (AID 957).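 Further: series mostly up to about 77 µM; plate controls were enzyme alone for no effect and no enzyme for full effect.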 The method in brief: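 Green coffee bean enzyme (2 nM final) was incubated with compounds (0.7 nM to 77 uM) and 4-methylumbelliferyl alpha-D-galactopyranoside (80 uM final) in 50 mM citric acid, 0.005% Tween-20, pH 4.5, 20 min at room temperature; AC50 from Hill fits.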
Sequence of Alpha-galactosidase (Coffea arabica) (Q42656 whole entry, looked up): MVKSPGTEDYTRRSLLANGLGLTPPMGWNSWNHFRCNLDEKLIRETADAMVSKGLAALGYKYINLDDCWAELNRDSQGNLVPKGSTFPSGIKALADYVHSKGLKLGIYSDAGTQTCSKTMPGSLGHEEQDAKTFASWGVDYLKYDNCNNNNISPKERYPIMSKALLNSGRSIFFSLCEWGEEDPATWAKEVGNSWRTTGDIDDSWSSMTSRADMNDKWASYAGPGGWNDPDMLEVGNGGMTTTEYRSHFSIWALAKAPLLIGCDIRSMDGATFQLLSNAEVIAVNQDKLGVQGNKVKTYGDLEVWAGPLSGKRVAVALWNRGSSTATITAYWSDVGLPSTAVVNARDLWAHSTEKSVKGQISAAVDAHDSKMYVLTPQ
Background: Counterscreens check selectivity or assay interference.

The target of test [11] is Muscarinic acetylcholine receptor M1 (Rattus norvegicus) (UniProt P08482). The test can be described thus: qHTS Assay for Antagonists of Acetylcholine Muscarinic M1 Receptor: Kinetic Measurement of Intracellular Calcium Response (AID 943). Further: nearly all actives have a fitted effect of over 75% in size. Further: potency means the concentration at half of the fitted maximal effect. The method in brief: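 CHO cells stably expressing rat M1 were loaded with no-wash Fluo-4 dye for 1 h at 37C, pre-incubated 10 min with compound, then challenged with EC80 carbachol (100 nM final); kinetic calcium read 4 min, peak/basal ratio.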
Sequence of Muscarinic acetylcholine receptor M1 (Rattus norvegicus) (P08482 whole entry, looked up): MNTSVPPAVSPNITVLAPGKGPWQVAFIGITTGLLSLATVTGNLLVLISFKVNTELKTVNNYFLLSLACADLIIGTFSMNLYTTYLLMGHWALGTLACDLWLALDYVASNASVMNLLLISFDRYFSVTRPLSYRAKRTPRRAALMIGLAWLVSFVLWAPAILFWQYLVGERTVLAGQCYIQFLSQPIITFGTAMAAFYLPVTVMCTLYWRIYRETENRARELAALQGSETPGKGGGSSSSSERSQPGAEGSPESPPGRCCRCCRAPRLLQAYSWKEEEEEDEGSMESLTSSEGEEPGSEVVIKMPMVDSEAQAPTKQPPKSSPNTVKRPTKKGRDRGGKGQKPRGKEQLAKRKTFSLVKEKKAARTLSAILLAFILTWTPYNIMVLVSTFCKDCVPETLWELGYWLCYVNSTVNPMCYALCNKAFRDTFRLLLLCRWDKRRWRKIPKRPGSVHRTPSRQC

The target is the same in test [12]. The test can be described thus: qHTS Assay for Antagonists of Acetylcholine Muscarinic M1 Receptor: Measurement of IP-One Response (AID 944). Further: nearly all actives have a fitted effect of over 75% in size. Further: potency means the concentration at half of the fitted maximal effect. The method in brief:
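CHO cells expressing rat M1 receptor, recovered overnight, were pre-incubated 10 min with compound, then stimulated 30 min with carbachol at EC80 (200 nM) in LiCl-containing buffer, pH 7.4. IP1 accumulation was read by HTRF (620/665 nm).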
Background: In qHTS, concentration-response curves come from the screen itself.

Test [13] deals with Pyruvate kinase (Leishmania mexicana) (UniProt Q27686). The test can be described thus: qHTS Validation Assay for Inhibitors of Leishmania Mexicana Pyruvate Kinase (AID 945).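 Further: 0% = DMSO only neutral control wells.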 The method in brief: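 LmPYK E451W 0.2 nM; 0.5 mM PEP, 0.1 mM ADP, 7 mM MgCl2, 50 mM KCl, imidazole pH 7.2, 0.01% Tween 20, 0.05% BSA; 1 h RT; PKLight luminescence; DMSO-normalized.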
Sequence of Pyruvate kinase (Leishmania mexicana) (Q27686 2-499 E452W): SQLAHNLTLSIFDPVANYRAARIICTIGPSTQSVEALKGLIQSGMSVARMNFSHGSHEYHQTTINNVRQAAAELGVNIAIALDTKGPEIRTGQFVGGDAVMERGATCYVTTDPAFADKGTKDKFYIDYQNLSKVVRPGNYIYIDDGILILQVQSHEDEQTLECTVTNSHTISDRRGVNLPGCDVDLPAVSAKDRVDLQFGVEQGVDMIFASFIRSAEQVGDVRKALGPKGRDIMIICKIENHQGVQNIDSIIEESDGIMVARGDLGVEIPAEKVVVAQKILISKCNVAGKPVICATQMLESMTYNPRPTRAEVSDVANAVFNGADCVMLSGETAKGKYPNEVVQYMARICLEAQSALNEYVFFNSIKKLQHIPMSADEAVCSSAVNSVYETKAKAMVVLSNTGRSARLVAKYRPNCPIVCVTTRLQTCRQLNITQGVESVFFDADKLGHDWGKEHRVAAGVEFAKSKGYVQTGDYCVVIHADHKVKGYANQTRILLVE
Test [14] concerns the target Pyruvate kinase PKM (Homo sapiens) (UniProt P14618). The test can be described thus: qHTS Assay for Activators of Human Muscle Pyruvate Kinase (AID 954; active means well fitted curve in the direction sought with a large enough effect, not every such curve was filed as active;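 further: 0% = uninhibited enzyme and -100% = no enzyme or full thiadiazolimine inhibition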). The method in brief: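 Human PKM2 activity is measured as ATP generation, detected by luciferase-coupled luminescence. The enzyme (0.1 nM) acts on 0.5 mM PEP and 0.1 mM ADP for 1 h at ambient temperature; data are normalized to uninhibited and full-inhibition wells.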

Test [15] can be described thus: MultiTox-Fluor Cytotoxicity Assay - LYMP1-001 - Dead Cells (AID 946). Further: potency means the concentration at half of the fitted maximal effect. Summed up:
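Cytotoxicity as increased dead-cell protease fluorescence (bis-AAF-R110, 485/520 nm), read 60 min after MultiTox-Fluor reagent. Human lymphoblastoid line exposed 16 h; Hill-fitted AC50, with DMSO as 0% and 15 uM tetraoctylammonium bromide as 100%.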

For test [16], the target named is Cytochrome P450 2C19 (Homo sapiens) (UniProt P33261). The test can be described thus: qHTS Assay for Inhibitors and Substrates of Cytochrome P450 2C19 (AID 899). Further: on the % scale 0 is the no-effect control and ±100 the full control effect; nearly all actives have a fitted effect of over 60% in size. Summed up:
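Luminescent read-out of luciferin formed from Luciferin-H EGE (10uM, equal to KM). Enzyme 5nM in 50mM KPO4; compound added, 10 min at 37C, then NADPH regenerating system for 60 min at 37C. Full inhibition defined by 57uM ketoconazole.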

Test [17] is described as follows: qHTS Assay for Identification of Small Molecule Agonists for Hypoxia Response Element Signaling Pathway (AID 914; active means well fitted activation curve with a large enough effect in the signal ratio, with a control signal flat, not every such curve was filed as active; the % refers to the signal ratio; further: % of control where 0% means no effect). Conditions: ME-180 HRE-bla reporter, beta-lactamase ratio, CoCl2, 17 h; hits give high values. Summed up: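 ME-180 cells carrying an HRE-driven beta-lactamase reporter were treated with compounds in a titration series plus an EC50 level of CoCl2 for 17 h at 37 degrees Celsius; CCF4 readout as the 460nm/530nm ratio gave AC50 values.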

Test [18] in a line: qHTS Assay for Identification of Small Molecule Agonists for Thrombopoietin (TPO) Signaling Pathway (AID 917). Further: on the % scale 0 is the no-effect control and ±100 the full control effect. The method in brief: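 Reporter: GpIIb promoter–luciferase in murine Ba/F3 expressing human TPO receptor. Pre-starved of IL-3 overnight; compounds with 26 pM TPO, 24 hrs, 37 C/5% CO2; luminescence read.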
Test [19] is described as follows: MultiTox-Fluor Cytotoxicity Assay - LYMP1-002 - Dead Cells (AID 960). Further: nearly all actives have a fitted effect of over 60% in size. The method in brief:
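Human lymphoblastoid cells (LYMP1-002), 2500/well in complete medium, were exposed to compounds for 16 hr at 37 C. Dead-cell protease activity was read as bis-AAF-R110 fluorescence (Ex/Em 485/520), normalized to DMSO and 15 uM tetraoctylammonium bromide; AC50 from Hill fits.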

Test [20] in a line: Cell Viability - LYMP2-004 (AID 966). Further: nearly all actives have a fitted effect of over 65% in size. Further: potency means the concentration at half of the fitted maximal effect. Summed up: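 Human lymphoblastoid cells (2500/well) in complete medium were treated with compounds for 24 hr at 37 C, then intracellular ATP was measured by CellTiter-Glo luminescence. AC50 values came from Hill-equation fits of concentration-response data.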

Sequence of Pyruvate kinase PKM (Homo sapiens) (P14618 whole entry, looked up): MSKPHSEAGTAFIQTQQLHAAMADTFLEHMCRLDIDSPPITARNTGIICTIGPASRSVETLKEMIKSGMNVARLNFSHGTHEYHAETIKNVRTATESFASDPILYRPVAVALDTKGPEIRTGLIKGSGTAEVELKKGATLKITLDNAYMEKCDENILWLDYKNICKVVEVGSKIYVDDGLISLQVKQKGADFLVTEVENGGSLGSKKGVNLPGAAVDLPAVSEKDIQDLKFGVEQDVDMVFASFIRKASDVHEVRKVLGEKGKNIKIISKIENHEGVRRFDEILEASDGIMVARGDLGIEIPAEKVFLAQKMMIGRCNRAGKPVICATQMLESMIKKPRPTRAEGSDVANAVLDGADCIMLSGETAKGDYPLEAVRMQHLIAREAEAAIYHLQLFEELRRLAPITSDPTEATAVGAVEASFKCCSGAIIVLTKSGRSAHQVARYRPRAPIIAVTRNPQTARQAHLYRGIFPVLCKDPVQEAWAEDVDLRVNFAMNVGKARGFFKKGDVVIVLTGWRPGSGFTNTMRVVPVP
Sequence of Cytochrome P450 2C19 (Homo sapiens) (P33261 whole entry, looked up): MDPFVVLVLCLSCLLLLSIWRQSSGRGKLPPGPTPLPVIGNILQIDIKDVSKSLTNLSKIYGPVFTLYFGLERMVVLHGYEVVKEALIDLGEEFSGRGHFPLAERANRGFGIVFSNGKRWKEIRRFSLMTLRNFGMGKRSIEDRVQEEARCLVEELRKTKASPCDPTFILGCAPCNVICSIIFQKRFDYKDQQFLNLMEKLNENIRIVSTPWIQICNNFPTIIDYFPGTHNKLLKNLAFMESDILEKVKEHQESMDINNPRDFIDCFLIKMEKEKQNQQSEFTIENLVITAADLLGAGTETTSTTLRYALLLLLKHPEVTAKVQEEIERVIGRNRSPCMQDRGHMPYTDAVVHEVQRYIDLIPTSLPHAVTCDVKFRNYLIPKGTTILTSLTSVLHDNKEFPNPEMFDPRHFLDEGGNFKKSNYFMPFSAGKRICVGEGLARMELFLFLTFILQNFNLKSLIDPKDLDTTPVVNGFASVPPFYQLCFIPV

Turning to `CCCCCCCCCCCC[N+](C)(C)CCOc1ccccc1`, the Potency in test [1] is 31.6 µM (active); in [2], 25.1 µM (active); in test [3] it was 15.8 µM (active); in [4] it was 10 µM (active); in test [5] it was 12.6 µM (active); in test [6], 31.6 µM (active). The Potency in [7] is 12.6 µM (active); in [8], 31.6 µM (active); in test [9] it was 50.1 µM (active).

As for `CCCn1cnc2c1c(=O)n(CCCCC(C)=O)c(=O)n2C`, the compound was called inactive in test [10].

As to `C[C@H](N)[C@H](O)c1ccc(O)c(O)c1`, the Potency result in test [11] and in test [12] was “inactive” each time. Also, the call in test [13], in test [14] and in [10] was inactive.

With `CC[n+]1c(-c2ccccc2)c2cc(N)ccc2c2ccc(N)cc21`, the Potency in test [1] was 7.94 µM (active); in [15] it was 39.8 µM (active); in test [2], 25.1 µM (active); in [5] it was 39.8 µM (active); in test [6], 12.6 µM (active); in test [7], 15.8 µM (active). For the same compound, the Potency in test [8] is 6.31 µM (active); in test [9], 31.6 µM (active).

Turning to `CN1[C@@H]2CC[C@H]1CC(OC(=O)c1cc(Cl)cc(Cl)c1)C2` (some centres undefined), in test [16], the Potency result was “inactive”. Besides, the activation in test [17] is 16.3%. The call in [18], in test [13], in test [14] and in test [10] was inactive. Also, the figures for the Potency in [11] and in test [12] were 3.16 µM (active) and 3.98 µM (active), respectively.

As for `CNC(=O)Oc1cccc2ccccc12`, the Potency result in [1], in [15], in test [2], in [3], in test [4] and in test [19] was “inactive” throughout. Also, the Potency entry in [5], in test [6], in [7], in test [9] and in [20] was “inactive” in each case.

On to `O=C(O)CN(CCOCCOCCN(CC(=O)O)CC(=O)O)CC(=O)O`, for which, in test [10], the outcome was inactive.

Take `CN(C)CCOC(c1ccccc1)c1ccccc1`: in test [10], the compound was called inactive.

Turning to `CN(C)C(=S)SSC(=S)N(C)C`, the Potency in [1] is 0.158 µM (active); in test [15] it was 0.794 µM (active); in test [2], 39.8 µM (active); in test [3], 20 µM (active); in [4], 10 µM (active); in test [5], 12.6 µM (active). For the same compound, the Potency in [6] is 50.1 µM (active); in test [7] it was 15.8 µM (active); in test [9] it was 0.251 µM (active); in test [20], 0.251 µM (active).
